# Data reported in the supplement of paper PMC6555819.
# System: RXRa DBDmut IVT, anti-RXR (DBD mutation: RXRa K156A/R161A, NR concentration 90 nM)
# Experiment: PBM binding z-score (relative to random genomic background probes); higher = stronger binding; sequences stand for … in GC…GCGATTGACAGCGTAGAATGAAGG
# Procedure, shortened: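 Regression normalization was applied to scanned fluorescence from custom Agilent 4×180K protein-binding microarrays. Before scanning, arrays were incubated 1 h with ligand-free nuclear receptor dimers, and binding was detected with antibodies against each partner (one per run). Binding z-scores use the random background probes as reference.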
row,Sequence,PBM binding z-score
1,TCTCGGAGGACACGAAAGGTCAGATCTCGACATC,1.53
2,CCTCGGAGGACAGAGGGTCAGAGCTGTCCGCTTT,-0.382
3,ATCTCTAGGTAAGACTCAGTTTAGTGAAGAACGC,0.443
4,ATCGAAAGGTCGAAGGTGAGTATCCCCACCCGAA,0.658
5,AATACAGGGGCATCGTAGGCCAGAGTACGCACAG,0.834
6,CGTCCAAGGTCAAGTTCAGTGAAAGAGACTCGAA,4.31
7,CGTCCAAGGCCAGCAGGTCAGTGAAAGCGACGTG,-0.479
8,GATACAGGGTCAAGGCTAGAGTACGCGTATTGAT,2.4
9,TGTCTAAGTTCAAAGGTAACGTAAGTATCCACAC,4.28
10,TCAGACAGGTGAATGTAACTCAGGTACGCAGTCG,1.01
11,TGAATGAGGGTATAAGATCAGGGAACGTTGCAAA,-0.155
12,CCTATCAGTTGACCATAAGGGCAACCGAAGCTCG,0.139
13,CCTTACGGGTCACTGACACGTTATAGCATTTGGA,2.05
14,CCAGACAGGTGAGAAGATAACTCAGCCTCGATTA,0.0832
15,CAAACTAGGTCACCAAAGGTCAAAGTCGAATGAC,2.57
16,CAGCCTAGGTCAGGGCCGGTATAGGAGGAACGTT,-0.785
17,AGAATGAGGTTATACGTAGATCAGGCAAGAAAGT,1.62
18,GCAGACAGGTGAAACGCATGTAACTCAGGGTGGC,-0.443
19,TCTATTAGTTGATTAGGGCACCCGAAACAGCGGA,1.22
20,AGTCAACGTTCATCTAGGTAACGTAAGATATGCT,-0.0413
21,GCTTGAAGATCAAGGTTAAGAAAGACTAAGCTAA,-0.437
22,AGAATGACGTTATTAAGATCAGGGAATTGCGGTC,-0.095
